Source: PubChem BioAssay AID361 (National Center for Advancing Translational Sciences (NCATS), 2006)
About 600 (1.2%) of roughly 51,000 compounds were called active. About 2% were inconclusive and are not listed. This excerpt belongs to a sample that is enriched for actives. A number with no mark means an inactive call. No stated cut-off is given here; in the data, active means potency below about 11 µM; inconclusive means mostly about 12 µM to 25 µM; inactive means weaker than that;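 the screen sought inhibitors and activators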.

Tested on: pyruvate kinase (Bacillus stearothermophilus)
Test: Pyruvate Kinase
Settings: purified pyruvate kinase, luminescence ATP production; ribose 5-phosphate activator present at AC10
Method: Pyruvate kinase (partially purified from Bacillus stearothermophilus) was assayed for its ability to generate ATP from ADP using phosphoenolpyruvate (PEP) as a substrate. ATP generation was detected in a coupled reaction by luciferase-mediated luminescence, an ATP-dependent process. Pyruvate kinase substrates, PEP and ADP, were present in the assay at Km and […]-fold below Km respectively. The enzyme was assayed at an intermediate level of activity to screen for inhibitors and activators. In addition, ribose 5 phosphate, a positive modulator of pyruvate kinase, was included in the assay at AC10 in order to identify possible potentiators.
NCGC Assay Protocol Summary:
Three uL of substrate mix (final concentration, 50 mM imidazole pH 7.2, 50 mM KCl, 7 mM MgCl2, 2 mM PEP, 0.1 mM ADP, 0.7 nM ribose 5 phosphate, 0.01% Tween 20, 0.05% BSA) was dispensed into 1536 well plates. 23 nL of compound were delivered by a pin tool and 1 uL of enzyme mix (final concentration, 10 nM pyruvate kinase, 50 mM imidazole pH 7.2, 0.05% BSA) was added. After centrifugation at 1000 rpm for less than a minute, plates were incubated at room temperature for 2 hours. Three uL of detection and kinase stop mix (PKLight, Cambrex) was added, the plates centrifuged, and luminescence read by a ViewLux (Perkin Elmer) at 5 second exposure/plate. Data were normalized to the controls for AC100 stimulation (5 uM ribose 5 phosphate) and to AC100 inhibition (110 uM luteolin).
Potency means the concentration at half of the fitted maximal effect.

| Structure (SMILES) | Potency |
| --- | --- |
| COC(=O)c1ccc(Oc2nc(NC(C)C)nc(SC)n2)cc1 | > 57 µM |
| CC(C)OC(=O)C(C#N)c1nc2ccccc2nc1N1CCN(Cc2ccc3c(c2)OCO3)CC1 (centres undefined) | > 25.6 µM |
| COc1ccc2[nH]c(=O)c(-c3noc(-c4ccc(F)cc4)n3)cc2c1 | > 57 µM |
| O=C(Oc1ccccc1)c1ccc2nccnc2c1 | > 57 µM |
| Cc1cccc(-c2noc(-c3ccc(F)cc3)n2)c1 | 10.4 µM (active) |
| c1coc(-c2nc3nc4ccccc4n3nc2-c2ccco2)c1 | > 57 µM |
| Cc1ccc2nc(-c3ccc(SCC(=O)Nc4cc(C)on4)nc3)[nH]c2c1 | 2.74 µM (active) |
| COc1ccc(OC)c(NC(=O)CN2CCN(C(=O)c3ccco3)CC2)c1 | > 57 µM |
| Cc1ccc2cccc(S(=O)(=O)N3CCN(c4ccccc4F)CC3)c2n1 | 6.92 µM (active) |
| COc1ccc(-c2cn3ccsc3n2)cc1 | 4.01 µM (active) |
| C=CCN(CC=C)C(=O)CN1C(=O)c2ccccc2C1=O | > 57 µM |
| CC1CCN(C(=O)Cn2cc(C(=O)c3ccco3)c3ccccc32)CC1 | > 57 µM |
| Cn1c(=O)c(=O)n(C)c2cc(S(=O)(=O)NCCc3ccccc3)ccc21 | > 57 µM |
| COc1ccc(OC)c(N=Cc2c(O)[nH]c3ccccc23)c1 | > 57 µM |
| Cc1nc(SCC(=O)Nc2cc(C)on2)c2c(C)c(C)sc2n1 | > 57 µM |
| O=C(CN1CCN(C(=O)c2cccc(F)c2)CC1)Nc1ccccc1F | > 57 µM |
| COc1ccc(N(Cc2cc3cc(OC)ccc3[nH]c2=O)S(C)(=O)=O)cc1 | 7.73 µM (active) |
| Cc1cccc(-n2ncc3c(N4CCc5ccccc54)ncnc32)c1 | > 57 µM |
| CCOC(=O)C1CCN(C(=O)c2oc3ccc(S(=O)(=O)N4CCCCCC4)cc3c2C)CC1 | > 57 µM |
| Cc1ccc2nc(NCCCNC(=O)c3cnccn3)c(C#N)cc2c1 | > 57 µM |
| Cc1cc(Cl)c(S(=O)(=O)NCc2cccnc2)cc1OCC(N)=O | > 57 µM |
| CSc1nc(O)c(Cc2ccccc2)c(=O)[nH]1 | > 25.6 µM |
| c1ccc(-c2oc3ncnc(N4CCOCC4)c3c2-c2ccccc2)cc1 | > 57 µM |
| COc1ccc(-c2nc(-c3ccccc3)no2)c(OC)c1 | 0.55 µM (active) |
| CC(C(=O)O)N1C(=O)c2cccc3cccc1c23 (centres undefined) | 36.6 µM |

| Structure (SMILES) | Potency |
| --- | --- |
| COC(=O)c1ccc2c(c1)S(=O)(=O)NC(=NCCCN1CCOCC1)S2 | > 57 µM |
| O=c1oc2cc(O)ccc2cc1-c1ccc(F)cc1 | > 57 µM |
| CCC12CN3CC(CC)(CN(C1)C31C(=O)N(C)c3ccc(C)cc31)C2=O (centres undefined) | > 57 µM |
| CN(C(=O)CSc1nnnn1-c1ccccc1)C1CCCCC1 | > 57 µM |
| CCN(CC)c1ccc2oc(=O)c(C)nc2c1 | > 57 µM |
| c1ccc(-n2ncc3c2ncn2c(C4CCCCC4)nnc32)cc1 | > 57 µM |
| COc1ccc(OC)c2c(N)c(C#N)c(C(F)(F)C(F)(F)F)nc12 | > 25.6 µM |
| Brc1cccc(-c2nnc3n2CCC3)c1 | > 57 µM |
| CCN(CC)S(=O)(=O)c1cccc(C(=O)NCC(=O)OCC(=O)NCc2ccccc2)c1 | > 57 µM |
| COc1ccccc1CNCc1cccs1 | > 57 µM |
| Clc1ccc(CSc2nnc([C@@H]3CCCN3)o2)cc1 | > 57 µM |
| CC(C(=O)N1CCOCC1)N1c2cccc3cccc(c23)S1(=O)=O (centres undefined) | 1.8 µM (active) |
| N#CC1=C(N)C(C#N)(C#N)[C@H](c2ccsc2)[C@H]2COCC=C12 | > 57 µM |
| O=C1CC(Cc2ccccc2)C(=O)N1c1ccc(Cl)cn1 (centres undefined) | > 57 µM |
| Cn1c(/C(C#N)=C2/CCCCCN2)nc2ccccc21 | > 57 µM |
| CC(C)(C)NC(=O)NC(=O)COC(=O)Cn1c(C(F)(F)F)nc2ccccc21 | > 57 µM |
| CCCCNc1nc2ccccc2nc1NS(=O)(=O)c1cccs1 | > 57 µM |
| N#Cc1c2c(c(-c3ccccc3)[nH]c1=O)CCCC2 | > 25.6 µM |
| CN1CCN(S(=O)(=O)c2ccc(NC(=O)c3ccco3)cc2)CC1 | > 57 µM |
| CC(C)c1nc(-c2ccccn2)no1 | > 57 µM |
| CC(Oc1ccc(Cl)cc1)C(=O)Nc1ncccn1 (centres undefined) | > 57 µM |
| COc1ccc(C(=O)N(Cc2ccc(N(C)C)cc2)C2CCS(=O)(=O)C2)cc1 (centres undefined) | > 57 µM |
| CCCCc1cc(=O)oc2cc(C)cc(OCc3nn[nH]n3)c12 | > 57 µM |
| CCn1c(CNC(=O)c2ccc(OC)c(OC)c2)nnc1SCC(=O)Nc1ccccc1 | > 57 µM |
